Consider six compounds from PubChem BioAssay (EPA / NIEHS).

Active and inactive are the calls of the source. Rule for the calls: active = hit-call score of the fitted dose curve at least 0.9, where 1 is the maximum; inactive = score below 0.9.

For orientation: AC50 means the midpoint of the concentration-response curve, whichever way the signal moves.

What all share (conditions): mRNA level, 48 h; actives raise or lower the signal
Read-out in experiment [1]: Fatty Acid-Binding Protein 1 (FABP1), FABP1 (gene 2168)
Nature of the experiment: LTEA_HepaRG_FABP1: Life Technologies and Expression Analysis (LTEA) Assay for Fatty Acid-Binding Protein 1 (FABP1) using HepaRG (AID 2283494). The method, boiled down: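 FABP1 expression by TaqMan qRT-PCR, normalised to three housekeeping genes, in HepaRG cells after 48 h chemical treatment. Eight-point half-log series topping at 100 uM in 0.5% DMSO, duplicates; gain or loss fitted relative to vehicle.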

Read-out in experiment [2]: Cytochrome P450 4A22 (Homo sapiens) (UniProt Q5TCH4)
Nature of the experiment: LTEA_HepaRG_CYP4A22: Life Technologies and Expression Analysis (LTEA) Assay for Cytochrome P450 4A22 (CYP4A22) using HepaRG (AID 2283495). A digest of the protocol:
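qRT-PCR of CYP4A22 mRNA (Fluidigm TaqMan, normalized to three housekeeping genes) after 48 h chemical exposure of HepaRG cells; 8-point half-log series, top 100 uM, 0.5% DMSO vehicle. Bidirectional curve fitting vs DMSO baseline.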

Read-out in experiment [3]: Cytochrome P450 7A1 (Homo sapiens) (UniProt P22680)
In words: LTEA_HepaRG_CYP7A1: Life Technologies and Expression Analysis (LTEA) Assay for Cytochrome P450 7A1 (CYP7A1) using HepaRG (AID 2283496). A digest of the protocol:
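HepaRG, 48 h exposure, 8-pt half-log series from 100 uM, 0.5% DMSO vehicle, duplicates. Readout: TaqMan qRT-PCR mRNA vs three housekeeping genes; bidirectional curve fit against DMSO baseline.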

Read-out in experiment [4]: Glutathione S-Transferase (GSTA2), GSTA2 (gene 2939)
In words: LTEA_HepaRG_GSTA2: Life Technologies and Expression Analysis (LTEA) Assay for Glutathione S-Transferase (GSTA2) using HepaRG (AID 2283497). A digest of the protocol: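 GSTA2 transcript levels came from Fluidigm TaqMan qRT-PCR normalized to three housekeeping genes, fitted in both directions against DMSO. HepaRG cultures received chemicals for 48 h in serum-free induction medium (0.5% DMSO), 8 half-log concentrations up to 100 uM, duplicate.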

Read-out in experiment [5]: Glutamate-cysteine ligase catalytic (GCLC), GCLC (gene 2729)
In words: LTEA_HepaRG_GCLC: Life Technologies and Expression Analysis (LTEA) Assay for Glutamate-cysteine ligase catalytic (GCLC) using HepaRG (AID 2283498). A digest of the protocol: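 Expression by TaqMan qRT-PCR, normalized to three housekeeping genes (ACTB, GAPDH, POLR2A), with up- or down-regulation fitted against DMSO. HepaRG cells dosed in duplicate for 48 h with 8 half-log concentrations up to 100 uM, vehicle 0.5% DMSO.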

Read-out in experiment [6]: growth arrest and DNA damage 45 (GADD45G), GADD45G (gene 10912)
In words: LTEA_HepaRG_GADD45G: Life Technologies and Expression Analysis (LTEA) Assay for growth arrest and DNA damage 45 (GADD45G) using HepaRG (AID 2283499). The method, boiled down:
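Differentiated human HepaRG cells in serum-free induction medium were exposed for 48 h to 8 half-log concentrations up to 100 uM in 0.5% DMSO, in duplicate. GADD45G mRNA was measured by TaqMan qRT-PCR, normalised to ACTB, GAPDH and POLR2A, and fitted bidirectionally against DMSO.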

Read-out in experiment [7]: Glutamate-cysteine ligase regulatory (GCLM), GCLM (gene 2730)
In words: LTEA_HepaRG_GCLM: Life Technologies and Expression Analysis (LTEA) Assay for Glutamate-cysteine ligase regulatory (GCLM) using HepaRG (AID 2283500). The method, boiled down:
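GCLM expression quantified by qRT-PCR, normalized to three housekeeping genes, after 48 h chemical treatment of HepaRG cells in duplicate at 8 concentrations (top 100 uM, half-log steps, 0.5% DMSO). Changes fitted both directions against vehicle.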

Read-out in experiment [8]: Glutathione S-transferase M3 (GSTM3), GSTM3 (gene 2947)
In words: LTEA_HepaRG_GSTM3: Life Technologies and Expression Analysis (LTEA) Assay for Glutathione S-transferase M3 (GSTM3) using HepaRG (AID 2283501). The method, boiled down: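 Differentiated HepaRG cells in serum-free induction medium were exposed in duplicate for 48 h to 8 half-log concentrations up to 100 uM in 0.5% DMSO. GSTM3 mRNA was measured by TaqMan qRT-PCR, normalized to ACTB/GAPDH/POLR2A, and fitted bidirectionally versus DMSO.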

Read-out in experiment [9]: Heat shock 70 kDa protein 1 (HSPA1A), gene 3303
In words: LTEA_HepaRG_HSPA1A: Life Technologies and Expression Analysis (LTEA) Assay for Heat shock 70 kDa protein 1 (HSPA1A) using HepaRG (AID 2283502). A digest of the protocol: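 HSPA1A expression measured by qRT-PCR with ACTB/GAPDH/POLR2A normalization; curves fitted in both directions relative to DMSO vehicle. Exposure: 48 h in HepaRG cells, duplicate 8-point half-log series from 100 uM, 0.5% DMSO, serum-free induction medium.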

Read-out in experiment [10]: Hypoxia-inducible factor 1-alpha (Homo sapiens) (UniProt Q16665)
In words: LTEA_HepaRG_HIF1A: Life Technologies and Expression Analysis (LTEA) Assay for Hypoxia-inducible factor 1 (HIF1A) Trancription factor using HepaRG (AID 2283503). A digest of the protocol: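 HIF1A transcript level read by qRT-PCR (ACTB, GAPDH, POLR2A normalization) after 48 h chemical exposure of HepaRG cultures. Eight half-log concentrations, top 100 uM, 0.5% DMSO vehicle, duplicates; bidirectional curve fit against DMSO baseline.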

Read-out in experiment [11]: 3-Hydroxy-3-Methylglutaryl-CoA Synthase 2 (HMGCS2), HMGCS2 (gene 3158)
Nature of the experiment: LTEA_HepaRG_HMGCS2: Life Technologies and Expression Analysis (LTEA) Assay for 3-Hydroxy-3-Methylglutaryl-CoA Synthase 2 (HMGCS2) using HepaRG (AID 2283504). The method, boiled down: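 Differentiated human HepaRG cells were exposed in duplicate for 48 h in serum-free induction medium to eight concentrations (top 100 uM, half-log steps, 0.5% DMSO). HMGCS2 mRNA was quantified by TaqMan qRT-PCR, normalised to ACTB, GAPDH and POLR2A, then fitted bidirectionally against DMSO.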

Read-out in another experiment: HGF (gene 3082)
Nature of the experiment: LTEA_HepaRG_HGF: Life Technologies and Expression Analysis (LTEA) Assay for Hepatocyte Growth Facto (HGF) using HepaRG (AID 2283505). The method, boiled down: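 Differentiated human HepaRG cells in serum-free induction medium were exposed in duplicate for 48 h to eight concentrations (top 100 uM, half-log steps, 0.5% DMSO). HGF mRNA was quantified by qRT-PCR, normalized to ACTB, GAPDH and POLR2A.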

Read-out in experiment [12]: Insulin Like Growth Factor 1 (IGF1), IGF1 (gene 3479)
Nature of the experiment: LTEA_HepaRG_IGF1: Life Technologies and Expression Analysis (LTEA) Assay for Insulin Like Growth Factor 1 (IGF1) using HepaRG (AID 2283506). A digest of the protocol: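 Expression measured by TaqMan qRT-PCR on a Fluidigm array, with three housekeeping genes for normalisation, after 48 h treatment of HepaRG cells. Top concentration 100 uM with half-log steps, 0.5% DMSO vehicle, bidirectional fit.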

Read-out in experiment [13]: Intercellular Adhesion Molecule 1 (ICAM1), ICAM1 (gene 3383)
Nature of the experiment: LTEA_HepaRG_ICAM1: Life Technologies and Expression Analysis (LTEA) Assay for Intercellular Adhesion Molecule 1 (ICAM1) using HepaRG (AID 2283507). A digest of the protocol:
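Differentiated HepaRG cells in serum-free induction medium were exposed in duplicate for 48 h to eight half-log concentrations up to 100 uM in 0.5% DMSO. Transcript levels were measured by qRT-PCR normalized to ACTB, GAPDH and POLR2A; bidirectional fits relative to DMSO.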

Read-out in experiment [14]: Insulin-like growth factor-binding protein 1 (IGFBP1), IGFBP1 (gene 3484)
Nature of the experiment: LTEA_HepaRG_IGFBP1: Life Technologies and Expression Analysis (LTEA) Assay for Insulin-like growth factor-binding protein 1 (IGFBP1) using HepaRG (AID 2283508). A digest of the protocol:
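Differentiated human HepaRG cells in serum-free induction medium were exposed in duplicate for 48 h to eight concentrations, top 100 uM with half-log dilutions, in 0.5% DMSO. Transcript levels came from qRT-PCR normalised to ACTB, GAPDH and POLR2A, fitted bidirectionally against DMSO.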

Read-out in experiment [15]: Interleukin 6 (IL6), IL6 (gene 3569)
Nature of the experiment: LTEA_HepaRG_IL6: Life Technologies and Expression Analysis (LTEA) Assay for Interleukin 6 (IL6) using HepaRG (AID 2283509). A digest of the protocol:
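Transcript levels, normalized to three housekeeping genes, were quantified by qRT-PCR after 48 h chemical treatment of HepaRG cells. Eight-point half-log series from 100 uM in 0.5% DMSO, duplicates. Fitted both directions against DMSO baseline.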

Read-out in experiment [16]: Interleukin 6 Receptor (IL6R), IL6R (gene 3570)
In words: LTEA_HepaRG_IL6R: Life Technologies and Expression Analysis (LTEA) Assay for Interleukin 6 Receptor (IL6R) using HepaRG (AID 2283510). A digest of the protocol: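 IL6R transcript level by qRT-PCR after 48 h chemical exposure (8-point, half-log, max 100 uM, 0.5% DMSO vehicle) of HepaRG cells in serum-free induction medium. Normalized to three housekeeping genes; curves fitted in both directions relative to DMSO.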

Read-out in experiment [17]: Potassium channel subfamily K member 1 (KCNK1), KCNK1 (gene 3775)
In words: LTEA_HepaRG_KCNK1: Life Technologies and Expression Analysis (LTEA) Assay for Potassium channel subfamily K member 1 (KCNK1) using HepaRG (AID 2283511). The method, boiled down:
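KCNK1 transcript measured by TaqMan qRT-PCR against three housekeeping genes, after HepaRG cells were treated 48 h with eight half-log concentrations (top 100 uM, 0.5% DMSO). Curves fitted bidirectionally relative to vehicle.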

Read-out in experiment [18]: JUN Transcription Factor, JUN (gene 3725)
In words: LTEA_HepaRG_JUN: Life Technologies and Expression Analysis (LTEA) Assay for JUN Transcription Factor using HepaRG (AID 2283513). The method, boiled down:
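mRNA measured by TaqMan qRT-PCR after 48 h chemical exposure of HepaRG cultures; normalization to three housekeeping genes. Duplicate eight-point half-log curves from 100 uM in 0.5% DMSO; gain or loss fitted against DMSO baseline.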

Chain of Hypoxia-inducible factor 1-alpha (Homo sapiens) (Q16665 whole entry, looked up): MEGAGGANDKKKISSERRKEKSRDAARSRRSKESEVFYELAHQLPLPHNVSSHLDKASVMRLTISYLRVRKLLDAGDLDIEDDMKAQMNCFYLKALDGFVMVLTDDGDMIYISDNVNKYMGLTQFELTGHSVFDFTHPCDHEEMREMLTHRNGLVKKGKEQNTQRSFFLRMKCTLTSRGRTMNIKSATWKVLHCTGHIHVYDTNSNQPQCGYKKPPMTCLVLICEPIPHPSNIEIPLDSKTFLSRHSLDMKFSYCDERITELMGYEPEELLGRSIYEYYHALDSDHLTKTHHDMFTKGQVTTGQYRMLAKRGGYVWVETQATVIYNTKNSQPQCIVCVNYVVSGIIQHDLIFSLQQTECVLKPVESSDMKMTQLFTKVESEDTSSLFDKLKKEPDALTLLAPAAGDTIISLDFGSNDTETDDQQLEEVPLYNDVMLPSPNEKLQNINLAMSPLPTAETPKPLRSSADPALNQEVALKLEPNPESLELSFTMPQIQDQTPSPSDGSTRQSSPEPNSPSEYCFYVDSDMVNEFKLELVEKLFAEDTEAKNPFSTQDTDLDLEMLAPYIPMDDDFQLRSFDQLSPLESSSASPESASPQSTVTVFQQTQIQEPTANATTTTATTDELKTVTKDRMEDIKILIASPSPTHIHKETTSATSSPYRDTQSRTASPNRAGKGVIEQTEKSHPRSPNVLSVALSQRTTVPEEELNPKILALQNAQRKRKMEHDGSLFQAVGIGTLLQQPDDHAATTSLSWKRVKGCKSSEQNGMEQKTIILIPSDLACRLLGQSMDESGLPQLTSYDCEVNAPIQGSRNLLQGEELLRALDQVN

On to `[N-]=[N+]=[N-]`, for which the AC50 is 77.6 µM (active) in experiment [1]; 50 µM (active) in experiment [2]; 79.3 µM (active) in [4]; 78.1 µM (active) in experiment [6]; 95 µM (active) in experiment [7]; 77 µM (active) in experiment [11]. Further, the AC50 in experiment [12] is 68.6 µM (active); in [14], 86.4 µM (active); in experiment [15] it was 93.6 µM (active). Besides, the result (in experiment [3]; in [5]; in [8]; in [9]; in experiment [10]; in the experiment with HGF (gene 3082)) was inactive. Also, the result in [13], in [16], in [17] and in experiment [18] was inactive.
Take `O=C(O)C(Cl)Cl`: the compound was called inactive in experiment [1], in experiment [2], in experiment [3], in experiment [4], in experiment [5] and in experiment [6]. For the same compound, the compound was classed as inactive (in [7]; in [8]; in [9]; in experiment [10]; in experiment [11]; with HGF (gene 3082)). Further, the compound was classed as inactive in experiment [12], in experiment [13], in [14], in experiment [15], in [16] and in [17]. Moreover, in experiment [18], the call was inactive.
In the case of `Cc1ccc(N)cc1N`, the result in [1], in experiment [2], in experiment [4], in experiment [5], in [6] and in experiment [7] was inactive. The compound was called inactive (in [8]; in experiment [9]; in experiment [10]; in [11]; with HGF (gene 3082); in experiment [12]). Besides, the result in [13], in [14], in [15], in [16], in experiment [17] and in experiment [18] was inactive. The half-maximal activity concentration (AC50) in experiment [3] is 18 µM (active).
For `CCC(C)(C)c1ccc(O)cc1`, the compound was called inactive in [1], in experiment [2], in experiment [3], in experiment [4], in [5] and in experiment [6]. In addition, the result (in [7]; in experiment [8]; in experiment [9]; in experiment [10]; in experiment [11]; with HGF (gene 3082)) was inactive. The outcome in experiment [12], in experiment [13], in experiment [14], in experiment [15], in experiment [16] and in experiment [17] was inactive. In [18], the outcome was inactive.
Regarding `CCOP(=S)(OCC)SCSCC`, the outcome in [1], in experiment [2], in experiment [3], in experiment [4], in experiment [5] and in experiment [6] was inactive. Also, the compound was classed as inactive (in [7]; in experiment [8]; in [9]; in [10]; in experiment [11]; with HGF (gene 3082)). Besides, the compound was classed as inactive in [12], in [13], in [14], in experiment [15], in experiment [16] and in experiment [17]. For the same compound, the compound was classed as inactive in experiment [18].
On to `CCCCc1ccccc1`, for which the compound was called inactive in experiment [1], in experiment [2], in experiment [3], in experiment [4], in experiment [5] and in experiment [6]. For the same compound, the result (in experiment [7]; in experiment [8]; in experiment [9]; in experiment [10]; in [11]; with HGF (gene 3082)) was inactive. For the same compound, the outcome in [12], in experiment [13], in experiment [14], in experiment [15], in [16] and in [17] was inactive. The outcome in [18] was inactive.
